These results are taken from PubChem BioAssay (NCI).

SMILES strings stand for the structures. Compounds without any hit were thinned out: in the full panel of roughly 83,000, 20% have a hit.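 Percent growth is the endpoint: 0 to 100 indicates growth inhibition (40 means 60% inhibition), 0 means no net growth, and negative values indicate cell death.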 Active and inactive are the calls of the source. Rule for the calls: active = growth percent below 10; inactive = the rest.

For one test, the system named is OVCAR-4 ovarian. The test is described as follows: NCI-60 one-dose screen, 48 h (100 = growth as untreated, 0 = no growth, -100 = all killed). Particulars: 10 µM.
`Cc1ccc(NCC(=O)Nn2c(COc3ccccc3)nc3ccccc3c2=O)cc1`: the growth was 25.4% (inactive).

On to `CO[C@@H]1CSSC1Cn1nc(-c2ccc(Oc3ccccc3)cc2)c2c(N)ncnc21` (some centres undefined), for which the growth is 53.3% (inactive). On the same count and under the same terms, the value for `COc1cc(Cn2c(C(F)(F)F)cc3c(Cl)ncnc32)ccn1` was -58.4% (active); that for `COc1ccc(/C(C)=N/N=C2C(=O)N(C)c3ccc(Br)cc32)cc1S(N)(=O)=O` was 48.4% (inactive); that for `N#Cc1c(-c2ccc(F)cc2)nc(SCc2ccc(F)cc2)nc1N1CCOCC1` was 60.5% (inactive). As for `S=c1nc(-c2ccccc2)cc(-c2cc3ccccc3nc2Cl)[nH]1`, the growth is 91.7% (inactive). `C=C(C)[C@@H]1CC[C@]2(C(=O)OC)CC[C@]3(C)[C@H](CC[C@@H]4[C@@]5(C)CC[C@H](N)C(C)(C)[C@@H]5CC[C@]43C)[C@@H]12`: the growth is -93.1% (active).

Take `O=C(c1ccc(O)cc1)C1[C@H](c2ccccc2Br)[C@@H](c2ccccc2)NC12C(=O)Nc1ccc(Cl)cc12` (some centres undefined): the growth was 17% (inactive). The same measure, in the same setting: with `CC[C@@]1(O)C(=O)OCc2c1cc1n(c2=O)Cc2c-1nc1cc(F)c(C)c3c1c2[C@@H](N)CC3` the figure was -4.52% (active).

The next test has as its system SK-OV-3 ovarian. Described as above. Particulars: 10 µM.
Regarding `CC(=O)Nc1nc(-c2ccc(N3CCN(C)CC3)c(NS(=O)(=O)c3cccc4c(N(C)C)cccc34)c2)cs1`, the growth is 63.9% (inactive). For `CN1CCN(Cc2ccc(C(=O)Nc3cccc(Nc4ccc5cc(O)ccc5n4)c3)cc2C(F)(F)F)CC1`, the growth is 26.3% (inactive). Regarding `O=C(c1ccc(O)cc1)C1[C@H](c2ccccc2Br)[C@@H](c2ccccc2)NC12C(=O)Nc1ccc(Br)cc12` (some centres undefined), the growth is 65.2% (inactive). On the same count and under the same terms, with `Brc1ccc(/C=N/Nc2ncnc3sc4c(c23)CCN(Cc2ccccc2)C4)cc1` the figure was 107% (inactive); with `O=C(c1ccc(O)cc1)C1[C@H](c2ccc(Br)cc2)[C@@H](c2ccccc2)NC12C(=O)Nc1ccccc12` (some centres undefined), 77.3% (inactive); with `O=c1[nH][nH]c(Nc2ccccc2)c1N=Nc1ccc(F)cc1`, 94.5% (inactive). `Cc1ccc(-c2nc3ccc(C(=O)N=Nc4c(O)[nH]c5ccc(Cl)cc45)cc3[nH]2)cc1`: the growth was 30.7% (inactive). Still for that read-out and setting: the value for `COc1ccc(C(=O)Nc2ccc(-c3ccc4c(c3)NC(=O)/C4=C\c3ccc[nH]3)cc2)cc1` was 79.2% (inactive). Still for that read-out and setting: with `CNCc1cccc2c1OCCCCCC[C@@](C)(O)CC1(CC1)S(=O)(=O)c1ccc(cc1)-c1cnc(N)c(n1)C(=O)N2` the figure was -87.9% (active); with `COc1cccc2nc(Nc3ccc(F)c(NC(=O)c4ccc(CN5CCN(C)CC5)c(C(F)(F)F)c4)c3)ccc12`, 53.8% (inactive). The same measure, in the same setting: the value for `CCOC(=O)C1NN(c2ccc(S(N)(=O)=O)cc2)c2nc3nc(-c4cccs4)cc(-c4cccs4)c3c(=O)n21` (centres undefined) was 93.6% (inactive). For the compound `O=C1Nc2cc(Cl)ccc2/C1=C/c1cccc(OCc2ccc(Br)cc2F)c1`, the growth is 40.7% (inactive).

As to `O=C(c1ccc(Cl)cc1)C1[C@H](c2ccccc2Br)[C@@H](c2ccccc2)NC12C(=O)Nc1ccc(Br)cc12` (some centres undefined), the growth was 36.2% (inactive).

On to `O=c1[nH]n(C(=S)N/N=C/c2ccc(F)cc2)c(=O)c2ccccc12`, for which the growth was 102% (inactive).

`CC1(C)CC[C@]2(C(=O)O)CC[C@]3(C)C(=CC[C@@H]4[C@@]5(C)C/C(=C/c6ccncc6)[C@H](O)C(C)(C)[C@@H]5CC[C@]43C)[C@@H]2C1`: the growth was 65% (inactive).

As for `CC1(C)CC[C@]23CC[C@]4(C)[C@H](CC[C@@H]5[C@@]6(C)CC[C@H](N)C(C)(C)[C@@H]6CC[C@]54C)[C@H]2[C@H]1OC3=O`, the growth was -32.1% (active). On the same count and under the same terms, with `C#CCNC(=O)[C@]12CCC(C)(C)C[C@H]1C1=CC[C@@H]3[C@@](C)(CCC#N)[C@H](C(=C)C)CC[C@@]3(C)[C@]1(C)CC2` the figure was 62.6% (inactive).

With `COC1CC(Cn2cc(COc3ccc4ccc(=O)oc4c3)nn2)C(OCc2ccccc2)C(OCc2ccccc2)C1OCc1ccccc1` (centres undefined), the growth is 91.9% (inactive). On the same count and under the same terms, the value for `Cc1cccc2cc(-c3cc(-c4ccccc4)nc(=O)[nH]3)c(Cl)nc12` was 118% (inactive). Same read-out and setting: the value for `Cc1ccc(CSc2nc(-c3ccc(F)cc3)c(C#N)c(=O)[nH]2)cc1` was 105% (inactive); that for `O=C1Nc2cc(-c3ccc(NC(=O)c4cccc([N+](=O)[O-])c4)cc3)ccc2/C1=C/c1ccc[nH]1` was 115% (inactive). Same read-out and setting: the value for `C=C(C)[C@@H]1CC[C@]2(COP(=O)(OCC)OCC)CC[C@]3(C)[C@H](CC[C@@H]4[C@@](C)(CCCN)[C@H](C(=C)C)CC[C@]43C)[C@@H]12` was 46.2% (inactive); that for `O=C(CS(=O)(=O)c1oc(-c2ccc(Cl)cc2)nc1S(=O)(=O)c1ccc(Cl)cc1)N1CCOCC1` was 92.8% (inactive). Consider `CN1CCN(c2ccc(Nc3nc(NCCCNC(=O)c4ccc(Cl)cc4)c4sccc4n3)cc2)CC1`, for which the growth was 103% (inactive). The same measure, in the same setting: with `CN1CCN(c2ccc(Nc3nc(NCCNC(=O)c4ccc(C(F)(F)F)cc4)c4sccc4n3)cc2)CC1` the figure was 77% (inactive). On the same count and under the same terms, with `O=C(NCCCCC(c1ccc(F)cc1)c1ccc(F)cc1)NCCCc1cccnc1` the figure was 23.6% (inactive); with `O=C(c1ccc(Cl)cc1)C1[C@H](c2ccc(Br)cc2)[C@@H](c2ccccc2)NC12C(=O)Nc1ccc(Br)cc12` (some centres undefined), 2.89% (active); with `COc1ccc2[nH]c(O)c(N=NC(=O)COc3ccc(NC(=O)Nc4ccc(Cl)cc4)cc3)c2c1`, 49.6% (inactive). Take `CONC[C@]1(C)C=C2C(=O)[C@](C)(O)C3(CC3)C(C)=C2[C@H]1O`: the growth was -14.4% (active). Still for that read-out and setting: the value for `COC[C@@H](CC(C)C)N=C1NC(=O)/C(=C/c2ccc3ncoc3c2)N1` was -40.8% (active); that for `O=C(c1ccc(Cl)cc1)C1[C@H](c2ccccc2Br)[C@@H](c2ccccc2)NC12C(=O)Nc1ccccc12` (some centres undefined) was 35.9% (inactive); that for `Cc1ccc(NCC(=O)Nn2c(COc3ccccc3)nc3ccccc3c2=O)cc1` was 52.8% (inactive). Turning to `CO[C@@H]1CSSC1Cn1nc(-c2ccc(Oc3ccccc3)cc2)c2c(N)ncnc21` (some centres undefined), the growth is 1.98% (active). Still for that read-out and setting: with `COc1cc(Cn2c(C(F)(F)F)cc3c(Cl)ncnc32)ccn1` the figure was 75.4% (inactive); with `COc1ccc(/C(C)=N/N=C2C(=O)N(C)c3ccc(Br)cc32)cc1S(N)(=O)=O`, 58.8% (inactive). As for `N#Cc1c(-c2ccc(F)cc2)nc(SCc2ccc(F)cc2)nc1N1CCOCC1`, the growth is 39.6% (inactive). The same measure, in the same setting: with `S=c1nc(-c2ccccc2)cc(-c2cc3ccccc3nc2Cl)[nH]1` the figure was 75% (inactive); with `C=C(C)[C@@H]1CC[C@]2(C(=O)OC)CC[C@]3(C)[C@H](CC[C@@H]4[C@@]5(C)CC[C@H](N)C(C)(C)[C@@H]5CC[C@]43C)[C@@H]12`, -54.8% (active). Still for that read-out and setting: the value for `O=C(c1ccc(O)cc1)C1[C@H](c2ccccc2Br)[C@@H](c2ccccc2)NC12C(=O)Nc1ccc(Cl)cc12` (some centres undefined) was 29.6% (inactive); that for `CC[C@@]1(O)C(=O)OCc2c1cc1n(c2=O)Cc2c-1nc1cc(F)c(C)c3c1c2[C@@H](N)CC3` was -32% (active).
